Compound activity: PubChem BioAssay, Broad Institute
Not all results are given here.
aSyn UTR act – Activators via SNCA 5'UTR binding, MLPCN. activity score, % (tested at 7.5 µM), hits read low. alpha-synuclein 5'UTR reporter, activators screen. AID 1814, 2009. 7.1% of 300,000 active; in the data active means activity score below about -60%
Large screens that a line does not name were inactive.

O=C1NC(=O)C(C(CC(=O)c2ccccc2)c2ccccc2)C(=O)N1 (stereo not given)	aSyn UTR act -65
COC(=O)C(O)(c1ccc(NC(=S)NC(=O)c2ccccc2)cc1)C(F)(F)F (stereo not given)	aSyn UTR act -80
Cc1cccc(-n2c(/C=C/c3ccc([N+](=O)[O-])o3)nc3ccccc3c2=O)c1	aSyn UTR act -212
c1ccc2sc(NC3=NCCN3)nc2c1	aSyn UTR act -103
CNC(=O)Oc1ccc(-c2cn3cc(C)ccc3n2)cc1	none
C[C@H]1CCC/C=C/C2C[C@H](O)CC2[C@H](O)/C=C/C(=O)O1 (stereo not given in full)	none
COc1cccc(OCc2cc(C(=O)N3C[C@H]4C[C@@H](C3)c3cccc(=O)n3C4)no2)c1	aSyn UTR act -174
Nc1c2c(nc3sc4c(c13)CCCC4)CCCC2	aSyn UTR act -118
CCOc1ccc(-c2c(C)n(-c3ccc(OCC)cc3)c3[n+]2CCCCC3)cc1	none
Cc1ccc(-c2nc(N(C)C3CCN(C)CC3)c3ccccc3n2)cc1	aSyn UTR act -93
CCCCCn1c(=O)c(C(=O)Nc2ccccc2C)c(O)c2ccccc21	aSyn UTR act -83
CN(C)C(=O)Oc1ccc2c(c1)O/C(=C\c1cccc(Cl)c1)C2=O	aSyn UTR act -72
CCN1C(=O)C(=C2C=C(C)OC(C)=C2)C(=O)N(CC)C1=S	aSyn UTR act -75
O=C1NC(=O)N(c2ccccc2)C(=O)/C1=C\C=C\c1ccccc1	aSyn UTR act -119
Cn1c(NN=O)nc2ccccc21	none
C=CCN=C(SCC(=O)c1ccc(Cl)cc1)c1c(O)n(C)c(=O)n(C)c1=O	aSyn UTR act -71
C=C1C[C@@H]2[C@H](CC[C@]3(C)C(=O)CC[C@@H]23)[C@@]2(C)C=CC(=O)C=C12	aSyn UTR act -141
Nc1ccccc1C(=O)OCC(=O)c1ccc2c(c1)OCCO2	aSyn UTR act -64
O=C(Nc1cccc(Cl)c1)c1c(O)c2c(n(Cc3ccco3)c1=O)CCCC2	aSyn UTR act -87
CN(C)C(=O)Oc1ccc2c(c1)O/C(=C\c1ccc(Cl)cc1)C2=O	aSyn UTR act -87
C=C1C(=O)O[C@@H]2C[C@@H](C)[C@H]3C=CC(=O)[C@]3(O)C[C@@H]12	aSyn UTR act -117
CC(=O)O[C@@]12CO[C@@H]1C[C@H](O)[C@@]1(C)C(=O)[C@H](O)C3=C(C)[C@@H](OC(=O)[C@H](O)[C@@H](NC(=O)c4ccccc4)c4ccccc4)C[C@@](O)([C@@H](OC(=O)c4ccccc4)C12)C3(C)C (stereo not given in full)	none
CC(C)(C)c1ccc(C(=O)C2CCCN(C3CCC3)C2)cc1 (stereo not given)	aSyn UTR act -72
CCCCCn1c(=O)c(C(=O)NCc2ccncc2)c(O)c2ccccc21	none
Cn1c(O)c(C(=N)COc2ccccc2)c(=O)n(C)c1=O	aSyn UTR act -67
CCCCCCCSc1cc(OC)c(CCN(C)C)cc1OC	none
CC(=O)O[C@H]1C(=O)[C@@]2(C)C([C@H](OC(=O)c3ccccc3)[C@]3(O)C[C@H](OC(=O)[C@H](O)[C@@H](NC(=O)Cc4ccccc4)c4ccccc4)C(C)=C1C3(C)C)[C@]1(OC(C)=O)CO[C@@H]1C[C@@H]2O (stereo not given in full)	none
CCC(=NC(C)c1ccccc1)c1c(O)[nH]c(=O)[nH]c1=O (stereo not given)	none
COc1ccc(C2NCc3ccc4c(c3-n3cccc32)OCO4)cc1O (stereo not given)	none
COC(=O)C[C@]1(C(=O)OC)CN(C#N)N(c2ccc(Cl)cc2)C12c1ccccc1-c1ccccc12	none
C/C=C(\C)C(=O)OC1C(C)=C2C(C1OC(=O)CCCCC)C(C)(OC(C)=O)CC(OC(=O)CCC)C1(O)C2OC(=O)C1(C)O (stereo not given)	none
O=C1NC(=O)C(CCc2ccncc2)(Cc2cccc(Cl)c2Cl)C(=O)N1c1ccc(Br)cc1 (stereo not given)	none
C[C@H]1CCC[C@@H](O)CCC/C=C/c2cc(O)cc(O)c2C(=O)O1	aSyn UTR act -170
CCCCn1c(O)c(/C(C)=N/NC(=O)Nc2ccccc2)c(=O)[nH]c1=O	aSyn UTR act -99
CCn1c(C)c(C(=O)Nc2ccc(OC)cc2)c2cc(OC)ccc21	aSyn UTR act -86
COc1cc2c(cc1OC)-c1c(OC)c(OC)c(OC)c3ccnc(c13)C2=O	none
CCCCCn1c(=O)c(C(=O)Nc2ccccc2S(N)(=O)=O)c(O)c2ccccc21	none
Cc1nc2ccccc2c(=O)n1-c1ccc(Br)cn1	aSyn UTR act -176
C=C1C(=O)O[C@H]2C[C@@H](C)[C@@H]3C=CC(=O)[C@@]3(C)C[C@H]12	aSyn UTR act -151
O=C1NC(=O)N(Cc2ccc(F)cc2)C(=O)/C1=C\C=C\c1ccco1	aSyn UTR act -270
CCCCCn1c(=O)c(C(=O)Nc2cnccn2)c(O)c2ccccc21	none
